Assay outcomes deposited in PubChem by Sanford-Burnham Center for Chemical Genomics.
PfGluPho inh: PfG6PD (Plasmodium falciparum) enzyme inhibition; 0.78% of 350,000 active; inhibition, % at 20 µM; PfGluPho enzyme, NADPH resazurin-diaphorase fluorescence;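 active = inhibition reaching at least a set limit at 20 µM in the primary screen, cut at about 59% in these data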;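 also: 0% = DMSO wells with substrate and 100% = DMSO wells lacking glucose-6-phosphate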
NPR1 activator: GC-A (human) enzyme activation. HEK293 GC-A cells, cGMP TR-FRET, EC30 ANP; 0% at EC30 ANP, 100% saturating ANP. activation, % at 10 µM. 0.14% of 370,000 active. AID 1671463; in the data active = activation above about 40%
NPR2 activator: GC-B (human) receptor activation | 0.11% of 370,000 active | AID 1920062 | activation, % at 10 µM | HEK293-GC-B cells, CNP EC30, cGMP TR-FRET; 0% at EC30 CNP, 100% saturating CNP;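 active = activation at 10 µM reaching about 35% in either raw or pattern-adjusted values, limit read from the data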
APOBEC3A inh: blocks human APOBEC3A ssDNA deamination; 0.41% of 330,000 active; inhibition, % at 20 µM; AID 493011; P31941; recombinant A3A, FAM/TAMRA ssDNA deamination fluorescence;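 active = at least 40% inhibition at 20 µM here, with at most 30% in a related deaminase screen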;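 also: plate controls were A3A with DMSO for no effect and wells lacking A3A enzyme for full effect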
Target sequence (P31941 whole entry, looked up): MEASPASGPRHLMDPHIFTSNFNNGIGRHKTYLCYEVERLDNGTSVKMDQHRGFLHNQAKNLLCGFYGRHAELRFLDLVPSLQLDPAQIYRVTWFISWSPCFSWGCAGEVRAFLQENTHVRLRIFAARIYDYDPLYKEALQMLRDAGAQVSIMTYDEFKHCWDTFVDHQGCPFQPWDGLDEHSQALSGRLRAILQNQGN
Neddylation inh: cullin neddylation inhibition | inhibition, % at 25 µM | TR-FRET cullin neddylation, biochemical | 0.58% of 360,000 active | AID 651699; in the data active = inhibition above about 36%
A3G deaminase: APOBEC3G (human) deaminase inhibition. 0.28% of 330,000 active. Q9HC16. AID 493012. recombinant A3G, ssDNA deamination FAM/TAMRA fluorescence. inhibition, % at 20 µM;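 active = inhibition of at least 40% at 20 µM, with no more than 30% in the related APOBEC3A deaminase screen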;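 also: plate controls were DMSO wells with A3G for no effect and wells lacking A3G enzyme for full effect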
Target sequence (Q9HC16 whole entry, looked up): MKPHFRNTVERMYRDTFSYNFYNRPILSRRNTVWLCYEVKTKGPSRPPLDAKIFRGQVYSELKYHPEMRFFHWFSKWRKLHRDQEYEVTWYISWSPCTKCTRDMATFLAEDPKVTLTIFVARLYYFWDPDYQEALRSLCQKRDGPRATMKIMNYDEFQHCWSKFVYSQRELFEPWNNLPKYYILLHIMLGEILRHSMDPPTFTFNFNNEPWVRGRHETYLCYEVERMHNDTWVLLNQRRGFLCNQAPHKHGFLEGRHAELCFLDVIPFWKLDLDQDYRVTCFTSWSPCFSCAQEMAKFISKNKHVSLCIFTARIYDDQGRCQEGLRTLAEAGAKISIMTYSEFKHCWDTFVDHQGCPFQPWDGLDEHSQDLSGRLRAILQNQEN
Neddyl inh conf: cullin neddylation inhibition, confirmation | shares compounds with Neddylation inh | TR-FRET cullin neddylation biochemical assay | calls only at 25 µM | 13% of 1,800 active | AID 652217; in the data active = inhibition above about 40%;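 also: neddylation substrate is the cullin 1 ring ligase complex with SKP2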
Numbers without * were called inactive; i = inactive; / = not tested or not shown; + = active, no number. Hits are enriched below; roughly 2% of the tested compounds scored in any of these assays.

SMILES	PfGluPho inh	NPR1 activator	NPR2 activator	APOBEC3A inh	Neddylation inh	A3G deaminase	Neddyl inh conf
COC(=O)[C@]12C[C@H](CC(=O)NCCCCc3ccccc3)C(=O)N(Cc3ccco3)C1=C[C@H](C(C)(C)C)O[C@@H]2C	/	-21	-18	/	/	/	/
O=C(NCc1cccs1)C1CCC(CNS(=O)(=O)c2cccc3cccnc23)CC1 (stereo unspecified)	/	3	-5	/	/	/	/
COC(=O)CSc1nnc(-c2ccc(NS(=O)(=O)c3ccc(C)c(C)c3)cc2)o1	/	8	6	/	/	/	/
CCN(CC)C(=O)CC[C@@H]1CC[C@]2(CCCN(S(=O)(=O)c3ccccc3)C2)O1	/	-8	-2	/	/	/	/
Cn1ccc(-c2ccccc2)n1	7	3	1	-5	7	-11	/
c1ccc(C[n+]2csc3ccccc32)cc1	62*	6	8	-2	-4	2	/
COC(=O)CSc1ccc2c(N)c(C(=O)OC)sc2c1	-12	8	1	0	51*	-3	+
Cc1cccn2c(=O)c(C=Nc3ccccc3)c(NCCO)nc12	13	3	0	-3	46*	-6	i
Cc1nnc(NC(=O)c2ccc(S(=O)(=O)N3CCCCC3)cc2)s1	-21	1	-2	-7	-21	-7	/
Cc1c(C)c2ccc(OC(C)C(=O)NCCN3CCOCC3)c(C)c2oc1=O (stereo unspecified)	9	4	5	-5	52*	-11	i
CCOC(=O)CSc1nc2c(sc3ccc([N+](=O)[O-])cc32)c(=O)n1Cc1ccco1	8	48*	50*	2	-11	1	/
CCC(=O)Oc1ccc(C(=O)Nc2ccc3c(c2)C(=O)N(C2CCCCC2)C3=O)cc1	10	-2	-10	3	42*	-2	i
COc1ccccc1CNC(=O)c1cc(S(=O)(=O)N2CCCC2)cn1C	-1	0	37*	-5	-3	-8	/
C=CCN1C(=O)[C@@H](CC(=O)NCc2cccc3ccccc23)[C@]2(C(=O)OC)CCCCC=C12	/	0	-8	/	/	/	/
Fc1ccccc1-c1nc2nc3ccccc3nc2n1CC1CCCO1 (stereo unspecified)	20	-5	0	-5	46*	-10	/
Cc1csc2ncc(C(=O)NCc3ccco3)c(=O)n12	2	6	3	11	43*	4	i
CCOC(=O)[C@@H](CCc1ccccc1)N[C@@H](C)C(=O)N1CCC[C@H]1C(=O)O	/	4	11	/	/	/	/
COc1ccc(CN2CCc3c([nH]c4ccccc34)C2)cc1Br	8	-6	6	1	41*	-7	i
COc1ccc(CNC2CCCCC2C)c(OC)c1 (stereo unspecified)	-3	-8	-10	-1	43*	-4	/
COC(=O)c1cc(-c2cccc(OC(F)(F)F)c2)c(=O)n2c1CCC2	/	3	-3	/	/	/	/
COCCOC(=O)c1cc(C(=O)c2cc(F)ccc2O)coc1=N	-3	-1	-2	-6	47*	-8	i
CC(C)(C)c1ccc(/C=C2\CCn3c2nc2cc(C(=O)O)ccc2c3=O)cc1	-14	/	/	-3	45*	-9	+
COc1cc(-c2cc(C(=O)OCC(=O)NC3CC3)c3ccccc3n2)cc(OC)c1OC	10	9	7	-2	2	0	/
COCCCNC(=O)C(C)N1c2cccc3cccc(c23)S1(=O)=O (stereo unspecified)	6	-1	0	2	42*	12	i
Cc1cccc(N2CC(C(=O)Nc3nnc(SCC(=O)Nc4nccs4)s3)CC2=O)c1 (stereo unspecified)	-20	-3	2	2	-6	-3	/
SMILES	PfGluPho inh	NPR1 activator	NPR2 activator	APOBEC3A inh	Neddylation inh	A3G deaminase	Neddyl inh conf
C[C@@H](CO)N(Cc1cn(Cc2ccccc2)nn1)S(=O)(=O)c1ccc(F)cc1Br	/	2	3	/	/	/	/
CN(C)c1ccc(/C=N/NC(=O)CNC(=O)c2ccco2)cc1	2	-7	-4	-3	41*	-15	+
O=C1c2ccccc2C2Cc3nnccc3CN12 (stereo unspecified)	/	1	0	/	/	/	/
CCN(CC)C(=O)CC[C@H]1CC[C@]2(CCCN(CC3CC3)C2)O1	/	2	5	/	/	/	/
CC(C)N1CCc2c(sc(NC(=O)c3ccc4ccccc4c3)c2C(N)=O)C1	17	6	-6	-10	54*	-11	/
Cc1cc(C)c2cc(C)c3nnc(SCC(=O)NCc4ccc5c(c4)OCO5)n3c2c1	-6	-20	-18	-4	-11	-8	/
Fc1ccc2c(c1)C(c1ccc(N3CCOCC3)cc1)=NNC(c1cccs1)=N2	3	/	/	-1	41*	-3	/
O=C1NC(=O)c2cc3ccccc3cc21	6	3	-2	0	48*	-3	+
OC(c1ccc(F)cc1)c1ncc(-c2cccc3ccccc23)[nH]1 (stereo unspecified)	/	-4	-4	/	40*	/	i
COc1cccc(N(C(=O)c2snc(C(N)=O)c2N)C(C(=O)NCC2CCCO2)c2ccc3ncccc3c2)c1 (stereo unspecified)	2	-34	-18	-5	45*	-10	+
O=C(C1CCN(c2ncnc3c2sc2cccc(F)c23)CC1)N1CCN(Cc2ccccc2)CC1	/	0	-8	/	/	/	/
NC(=O)c1nn(-c2ccccc2)nc1NC(=O)CN1CCCCC1	-21	-2	6	-3	46*	-6	i
CN1C(=O)N(C)N(Cc2ccccc2)C(=O)N1Cc1ccccc1	/	1	3	/	/	/	/
CN(C)c1ccc(/C=C/c2c([N+](=O)[O-])c(=O)n(C)c(=O)n2C)cc1	3	-8	-5	-5	44*	-5	i
Nc1ccccc1-c1n[nH]c(=S)s1	4	/	/	/	/	/	/
Nc1nonc1-n1nnc(C(=O)N/N=C/c2ccc(F)cc2)c1-c1ccc2c(c1)OCO2	-4	5	10	2	10	-1	/
Cn1c(=O)c2nc(NCc3ccccc3)cnc2n(C)c1=O	16	4	-1	-6	64*	-12	+
O=C(C(=O)N1CCN(S(=O)(=O)c2cccc3ccccc23)CC1)c1cccc(C(F)(F)F)c1	/	0	1	/	/	/	/
COc1cc2cc(-c3ccc(OC)c(OC)c3C)nc(N)c2cc1OC	3	3	-6	1	38*	2	i
CCOC(=O)CC[C@@H]1CC[C@]2(CCCN(Cc3ccc(Cl)cc3)C2)O1	/	0	-7	/	/	/	/
CC(=O)N[C@@H]1C[C@@H]2O[C@H](CO)CC[C@@H]2O[C@@H]1CCc1ccc(C#CC2(O)CCCC2)cc1	/	0	4	/	/	/	/
c1ccc(C2=NC(c3ccccc3)N=C(c3ccccc3)N2)cc1	4	-7	-7	-3	0	-7	/
CC1(C)Oc2cc3oc(-c4cc(O)cc(O)c4)cc3cc2CC1O (stereo unspecified)	15	-6	-16	-1	42*	-8	i
